TRHR agonist: qHTS for Small Molecule Agonists and Allosteric Enhancers of Human TRH Receptor: Primary Screen for Agonists; Thyrotropin-releasing hormone receptor (Homo sapiens), P34981; activation, % at 2 µM; TRHR cells, calcium flux fluo-8, FDSS agonist mode; 360,000 compounds, 0.18% hits; further: 0% is about no effect
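Fluo-8-loaded TRHR cells; 10 s baseline, compound added, kinetic Ca2+ fluorescence read 1/s, agonist mode.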
D1 agonist: Allosteric Agonists of the Human D1 Dopamine Receptor: qHTS. D(1A) dopamine receptor (Homo sapiens), P21728. HEK293 T-REx D1 cells, calcium flux, agonist mode. activation, % at 2 µM. 360,000 compounds, 1% hits; further: 0% is about no effect
Target sequence (P21728 whole entry, looked up): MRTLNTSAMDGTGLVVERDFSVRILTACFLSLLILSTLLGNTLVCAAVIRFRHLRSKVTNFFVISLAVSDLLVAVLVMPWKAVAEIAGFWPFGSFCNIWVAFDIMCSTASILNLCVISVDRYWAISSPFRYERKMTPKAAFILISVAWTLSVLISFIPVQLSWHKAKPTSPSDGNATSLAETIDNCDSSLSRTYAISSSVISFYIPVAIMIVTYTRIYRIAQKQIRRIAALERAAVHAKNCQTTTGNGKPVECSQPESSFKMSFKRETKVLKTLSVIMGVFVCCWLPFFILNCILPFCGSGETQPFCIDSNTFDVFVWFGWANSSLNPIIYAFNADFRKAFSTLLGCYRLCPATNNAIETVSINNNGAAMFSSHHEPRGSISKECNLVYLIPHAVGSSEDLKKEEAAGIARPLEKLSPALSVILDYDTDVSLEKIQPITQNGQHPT
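Inducible HEK293 T-REx D1 cells, force-coupled to calcium signalling, were plated at 4000 cells/well with tetracycline and held overnight at 30 C. After no-wash calcium dye loading, compound-evoked calcium rise over 180 s flagged agonists.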
D1 antag: Antagonist of Human D 1 Dopamine Receptor: qHTS | D(1A) dopamine receptor (Homo sapiens), P21728 | HEK293 TREx D1 cells, calcium flux, dopamine EC80; stronger effect = lower value | activity change, negative = inhibition, % at 10 µM | 360,000 compounds, 3.2% hits; in the data active means activity change below about -30%; further: on the % scale 0 is the no-effect control and ±100 the full control effect
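Using tetracycline-induced force-coupled D1 Hek293 cells and a calcium dye, signals were followed for 180 s after compound, then for 180 s after EC80 dopamine, to detect inhibitors.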
TRHR enhancer: qHTS for Small Molecule Agonists and Allosteric Enhancers of Human TRH Receptor: Primary Screen for Enhancers | Thyrotropin-releasing hormone receptor (Homo sapiens), P34981 | TRHR cells, fluo-8 calcium fluorescence, EC20 TRH enhancement | enhancement, % at 2 µM | 360,000 compounds, 0.66% hits; in the data active means enhancement above about 30%; further: 0% is about no effect
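TRHR-expressing cells loaded with fluo-8 calcium dye were read kinetically (ex 480/em 530) during compound addition, then stimulated with an EC20 of TRH (10 nM final). Enhancement of the Gq-mediated intracellular calcium response was scored.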
D1 potentiator: Potentiators of Human D1 Dopamine Receptor: qHTS. D(1A) dopamine receptor (Homo sapiens), P21728. HEK293 TREx D1 cells, calcium flux, dopamine EC20 potentiation. potentiation, % at 10 µM. 360,000 compounds, 0.036% hits. AID 504651, 2011; in the data active means potentiation above about 30%; further: 0% is about no effect
An asterisk follows results filed as active; . = no result shown. A selection: hits, their analogues and other compounds. The true share with any hit is near 4.7%. Unless noted, no stated cut-off is given here; in the data, active means activation above about 30%; inactive means the rest.

SMILES	TRHR agonist	D1 agonist	D1 antag	TRHR enhancer	D1 potentiator
C#CCOCCOCCOCCNc1nc(N2CCN(C(=O)CCCCCCCCCCNC(=O)[C@H](CCCN=C(N)N)n3cc(C[C@@H](C)CC)nn3)CC2)nc(N2CCN(C(=O)CCCCCCCCCCNC(=O)[C@@H]([C@H](C)CC)n3cc(CCCCCN)nn3)CC2)n1	0	6	15	2	35*
Cc1cc(C(=O)NCc2cccc(Cl)c2)c2ccccc2n1	-1	2	-33*	4	-11
COc1ccccc1N1C(=O)C2C(C(=O)c3ccccc3)=NN(c3ccccc3OC)C2C1=O (stereo unspecified)	27	78*	8	-1	0
CCOC(=O)C1CCCN(Cc2c(Cl)cccc2Cl)C1 (stereo unspecified)	-1	2	-36*	-2	-7
CCN(CCO)C(=O)C(c1ccccc1)c1ccccc1	-2	2	-59*	9	-4
COc1ccc(N2CCN(C(=O)c3cc4c(=O)oc5ccc(C)cc5c4s3)CC2)cc1	1	1	5	2	2
Cc1cc(C)cc(OCCSc2nc3ccc(NC(=O)COc4ccccc4)cc3s2)c1	1	15	-1	8	0
CC(C)(C)OC(=O)CC(=O)NNC(=O)c1cc2ccccc2[nH]1	1	2	12	7	2
CC(C)CC1(C(=O)NCc2cc(F)cc(C(F)(F)F)c2)C=CCN1C(=O)c1ccccc1 (stereo unspecified)	-1	-1	-30*	-19	0
COc1cc(-c2nnc(SCC(=O)NC3CCCC3)n2C)cc(OC)c1O	0	2	-41*	-2	-4
CCOC(=O)c1cnc2ccc(OCC)cc2c1NCc1cccnc1	-1	1	-3	10	0
Cc1ccc(-c2noc(CCC(=O)N(C)c3ccccc3F)n2)cc1	-1	9	7	3	-2
O=S(=O)(c1ccc2ccccc2c1)N1CCCCCC1	-1	1	-17	31*	1
Cc1cc2oc(C(=O)Nc3ccc(S(=O)(=O)Nc4onc(C)c4C)cc3)cc(=O)c2cc1C	0	1	10	2	-3
CCOc1cc(CNC(=O)c2ccc3c(c2)nc2n3CCCCC2)ccc1OC	0	0	0	-4	-1
COc1ccc(OC)c(-c2nnc3n(CCc4ccccc4)c(=O)c4ccccc4n23)c1	0	7	-4	-1	0
N#Cc1cc(C(=O)c2cc(F)ccc2O)cn(Cc2ccccc2)c1=O	5	21	-33*	-4	-13
Cc1cccc(N2CCN(C(=O)/C=C/c3cccs3)CC2C)c1 (stereo unspecified)	0	0	7	-6	-3
CC(C)c1cccc(C2=CC(=O)C[C@H](c3ccc(F)cc3)C2)c1	1	6	-39*	-6	-14
c1ccc(CNc2nc(-c3cccnc3)nc3ccccc23)cc1	3	1	-8	-5	4
N=C1/C(=C\c2ccc(-c3ccc(C(=O)O)cc3)o2)C(=O)N=C2SC=C(c3ccccc3)N12	0	38*	-16	4	-5
CCOc1ccc(NC(=O)N2CCN(Cc3ccc4c(c3)OCO4)CC2)cc1	-2	2	-78*	1	-9
FC(F)(F)c1cccc(N2CCN(C(=S)NC3CCCC3)CC2)c1	1	1	-17	-6	-10
CCN(CC)c1cc2c(cc1F)c(=O)c(S(=O)(=O)c1ccc(OC)cc1)cn2CC	0	1	2	6	2
COc1c(CC=C(C)C)cc(C2CC(=O)c3c(O)cc(O)cc3O2)cc1CC=C(C)C (stereo unspecified)	0	3	-13	33*	-8
SMILES	TRHR agonist	D1 agonist	D1 antag	TRHR enhancer	D1 potentiator
CCN(CC)CCCNC(=O)c1ccc2c(=O)n(CCc3ccccc3)c(=O)[nH]c2c1	0	1	-16	4	-2
Cc1ccsc1C(=O)OCC(=O)Nc1cccc(S(=O)(=O)NC2=NCCCCC2)c1	-1	5	-42*	-4	1
O=C(CSc1nc2ccccc2c(=O)n1-c1ccc(F)c(Cl)c1)Nc1cccc(S(=O)(=O)N2CCOCC2)c1	2	5	-11	-4	-3
COc1cc(C(=O)OCCNC(=O)c2ccncc2)cc(OC)c1OC	0	1	-39*	9	-5
O=C(COC(=O)/C=C/c1cccc([N+](=O)[O-])c1)Nc1ccc(Cl)cn1	0	4	-49*	-1	-6
O=C(Cn1cc(C(F)(F)F)ccc1=O)N1CCN(S(=O)(=O)c2ccccc2)CC1	-1	1	-4	40*	0
CCCC(=O)OC1CC(C)N(C(=O)c2ccccc2)c2ccc(C)cc21 (stereo unspecified)	0	32*	-8	-2	-24
COc1cc(CN(C(=O)c2ccc(Cl)cc2)C2CCS(=O)(=O)C2)cc(OC)c1OC (stereo unspecified)	0	4	11	2	-1
Cc1cc(C(=O)OCC(=O)N2CC(C)OC(C)C2)c(C)n1-c1ccccc1 (stereo unspecified)	0	7	-65*	5	.
CC(C)Oc1cccc(C(=O)Nc2ccc(N3CCN(C)CC3)cc2)c1	0	-1	-57*	7	-11
Cc1c(C2=CCN(S(=O)(=O)c3ccc(Br)cc3)CC2)c2ccccc2n1CC(=O)N1CCCC1	1	9	8	4	3
CCN1CCN(C(=O)c2[nH]c3ccc(OC)cc3c2C)CC1	-1	0	2	23	20
COc1cccc(NS(=O)(=O)c2c(C)n(C)c(=O)n(C)c2=O)c1	0	16	47	9	0
COC(=O)[C@H]1[C@H]2C[C@@H]3c4[nH]c5cc(OC)ccc5c4CCN3C[C@H]2C[C@@H](OC(=O)/C=C/c2cc(OC)c(OC)c(OC)c2)[C@@H]1OC	-1	2	2	-6	7
COc1ccc(NC(=O)CN(C)C(=O)c2cccc(S(=O)(=O)N3CCN(C)CC3)c2)cc1	0	0	-10	-3	-1
COc1ccc(CN(C)CC2CCCN(CCc3ccc(F)cc3)C2)cc1OC (stereo unspecified)	0	2	-4	-7	-6
COc1c(NC(C)=O)c2ccccc2c2ccccc12	0	-1	1	38*	-5
COC(=O)c1ccc(Sc2ccccn2)c([N+](=O)[O-])c1	0	1	-34*	10	-9
CC(C)OC(=O)NCCOC(=O)Nc1cccc(Cl)c1	0	22	-31*	-4	-9
c1ccc(CN2CCC(Nc3ncnc4sccc34)CC2)cc1	1	11	-26	-3	-5
O=C1C2C3C=CC(CC3)C2C(=O)N1c1cccc(C(F)(F)F)c1 (stereo unspecified)	1	20	10	-2	-3
O=C(O)C1C2CCC(CC2)C1C(=O)N1CCN(Cc2ccc(F)cc2)CC1 (stereo unspecified)	0	-3	-8	-4	-8
O=C(c1ccc([N+](=O)[O-])cc1)N1CCN(c2ccc(Nc3ccccc3)nn2)CC1	0	-4	.	-3	-2
O=C(O)c1cc(N/N=C/c2cccnc2)ccc1Cl	0	1	-33*	-2	-1
COc1ccccc1CCN1CCCC(CN(C)CC(C)(C)CO)C1 (stereo unspecified)	24	1	22	24	-2

Bioassay records: PubChem BioAssay, National Center for Advancing Translational Sciences (NCATS)
